Results filed as inconclusive are left out. Entries that show only a call come without a potency. The source made the active and inactive calls. Calls follow the shape of the dose curve; as a rule, active = well fitted curve in the direction sought with a large enough effect; inconclusive = small, poorly fitted or top-dose-only effect, or another doubt; inactive = no such curve, though single readings can be large; an effect the other way counts as inactive or inconclusive.

Among the data in PubChem BioAssay (NCATS) are Potency values, retold here.

Experiment [1] has as its target Aldehyde dehydrogenase, mitochondrial (Homo sapiens) (UniProt P05091). The experiment is described as follows: qHTS for Inhibitors of the Aldehyde Dehydrogenase Family (ALDH2) Primary screen (AID 2061308). Also: nearly all actives have a fitted effect of over 55% in size.
Experiment [2] concerns the target Retinaldehyde dehydrogenase 3 (Homo sapiens) (UniProt P47895). Kind of experiment: qHTS for Inhibitors of the Aldehyde Dehydrogenase Family (ALDH1A3) Primary screen (AID 2061315). For orientation: qHTS replaces the single test concentration by a dilution series.

With `Cc1cc(N[S+](=O)([O-])c2cc3c(cc2Cl)NC(=O)CO3)ccc1Br`, the Potency result in experiment [1] and in experiment [2] was “inactive” throughout.

For `Fc1cc(Nc2nc(-c3ccncc3)nc3ccccc23)ccc1-c1ccnc(C(F)(F)F)c1`, the Potency result in experiment [1] and in experiment [2] was “inactive” in each case.

For `O=C1Cc2cc(S(=O)(=O)N3CCN(c4cccc(C(F)(F)F)c4)CC3)ccc2N1`, the Potency entry in experiment [1] and in experiment [2] was “inactive” throughout.

`C#CCOc1ccc(C(C)=O)cc1-c1nnc2n1N=C(c1ccc(OC)c(OC)c1)CS2`: the Potency result in experiment [1] and in experiment [2] was “inactive” in each case.

As to `c1ccc2sc(-c3csc4c3CCNC4)nc2c1`, the Potency result in experiment [1] and in experiment [2] was “inactive” in each case.

In the case of `CC(=O)c1ccc(N2CCN(S(=O)(=O)c3ccc(N4CCCC4=O)cc3)CC2)cc1`, the Potency result in experiment [1] and in experiment [2] was “inactive” throughout.

As to `CCN(CC)CCCCn1c(-c2ccccc2)nc2c(N(CCOC)CCOC)nc(C)nc21`, the Potency result in experiment [1] and in experiment [2] was “inactive” each time.

`S=C(NCCCc1cnc[nH]1)NCCN(Cc1ccc(Cl)c(Cl)c1)c1ccc(Br)cn1`: the Potency result in experiment [1] and in experiment [2] was “inactive” each time.

For `CC1=C(CC(=O)O)c2cc(F)ccc2C1=Cc1ccc(S(C)(=O)=O)cc1`, the Potency result in experiment [1] and in experiment [2] was “inactive” in each case.

Consider `CC(C)(C)c1cc(O)c(CN)c(C(C)(C)C)c1`, for which the Potency entry in experiment [1] and in experiment [2] was “inactive” each time.

On to `CCC(=O)NC(c1ccc2c(c1)OCO2)c1cc(Cl)c2cccnc2c1O` (stereo not drawn), for which the Potency entry in experiment [1] and in experiment [2] was “inactive” throughout.

As to `CC(=O)Nc1sc2c(c1-c1ccc(-c3nn[nH]n3)cc1)CCNC2`, the Potency result in experiment [1] and in experiment [2] was “inactive” throughout.

For the compound `O=C1c2ccccc2C(=O)N1Cc1ccccn1`, the Potency result in experiment [1] and in experiment [2] was “inactive” in each case.

Turning to `O=C(CN1C(=O)N/C(=C\c2cn(-c3cccc(C(=O)O)c3)cn2)C1=O)Nc1ccc(Cl)cc1`, the Potency result in experiment [1] and in experiment [2] was “inactive” in each case.

As to `NC(=O)c1ccccc1C[C@H](C(=O)O)N1C(=O)c2ccc(C(=O)O)cc2C1=O`, the Potency result in experiment [1] and in experiment [2] was “inactive” each time.

For the compound `CC(=O)N1CCN(S(=O)(=O)c2ccc3c(c2)CC(=O)N3)CC1`, the Potency result in experiment [1] and in experiment [2] was “inactive” in each case.

For the compound `CCOC(=O)c1c(CNCc2ccccc2F)c2sc(C)cc2n1C`, the Potency result in experiment [1] and in experiment [2] was “inactive” in each case.

Take `O=C1CCCC2=C1[C@@]1(CCC(c3ccccc3)C1)N=C(Nc1nc3ccccc3o1)N2` (stereo partly drawn): the Potency entry in experiment [1] and in experiment [2] was “inactive” throughout.

As for `CCOc1ccc(CCNC(=O)c2cc3sccc3n2CCc2ccccc2)cc1OCC`, the Potency result in experiment [1] and in experiment [2] was “inactive” in each case.

With `COC(=O)C1=CO[C@@H](O[C@@H]2O[C@H](CO)[C@@H](O)[C@H](O)[C@H]2O)C2C1C(=O)C[C@H]2C` (stereo partly drawn), the Potency result in experiment [1] and in experiment [2] was “inactive” in each case.

`CCCCNc1nc(C)nc2c1nc(-c1ccccc1)n2C(C)CCCN(CC)CC` (stereo not drawn): the Potency result in experiment [1] and in experiment [2] was “inactive” each time.

As to `Cc1cc2c(s1)c1cnn(Cc3c(F)ccc(C)c3F)c(=O)c1n2C`, the Potency result in experiment [1] and in experiment [2] was “inactive” in each case.

For the compound `Cc1ccc(-c2c(C(=O)CF)n(CCCO)c3ncnc(N)c23)cc1`, the Potency entry in experiment [1] and in experiment [2] was “inactive” throughout.

Consider `O=C(Cc1ccc(Cl)c(Cl)c1)Nc1ccc(S(=O)(=O)NCc2ccco2)cc1`, for which the Potency result in experiment [1] and in experiment [2] was “inactive” throughout.

In the case of `COc1ccc(-n2cnc3c(c2=N)C(c2cccc(OC)c2)c2c(ccc4ccccc24)O3)cc1` (stereo not drawn), the Potency result in experiment [1] and in experiment [2] was “inactive” each time.

As to `Cc1ccc(S(=O)(=O)Nc2cnccc2C(=O)Nc2nc(-c3nc4ccccc4s3)cs2)cc1`, the Potency result in experiment [1] and in experiment [2] was “inactive” throughout.

As for `O=S(=O)(Nc1ccccc1F)c1ccc(O)c2ncccc12`, the Potency result in experiment [1] and in experiment [2] was “inactive” in each case.

As for `Oc1ccc(CCc2ccccc2)c2cccnc12`, the Potency result in experiment [1] and in experiment [2] was “inactive” each time.

On to `Cc1ccc(OCCn2c(CCNC(=O)c3cc(N)ccc3N)nc3ccccc32)cc1`, for which the Potency result in experiment [1] and in experiment [2] was “inactive” throughout.

`O=S(=O)(NCCNS(=O)(=O)c1c(F)cccc1F)c1ccc2c(c1)OCCO2`: the Potency result in experiment [1] and in experiment [2] was “inactive” each time.

Consider `Cc1ccccc1-c1ccc(NC(=O)c2cccs2)cn1`, for which the Potency entry in experiment [1] and in experiment [2] was “inactive” each time.

For the compound `COC(=O)C(CC1(O)c2ccccc2N2C(=O)C(C)(C)N(O)C21)n1cnc2ccccc2c1=O` (stereo not drawn), the Potency result in experiment [1] and in experiment [2] was “inactive” in each case.

In the case of `CCOC(=O)C1CCN(C(=O)C2(NC(=O)Nc3ccc(F)cc3F)CCCCC2)CC1`, the Potency entry in experiment [1] and in experiment [2] was “inactive” in each case.

On to `O=[S+]([O-])(Nc1nccs1)c1ccc(NCc2ccc(Cl)c(Cl)c2)cc1`, for which the Potency result in experiment [1] and in experiment [2] was “inactive” in each case.

Consider `Cc1ccc(NS(=O)(=O)c2ccc(C(=O)Nc3nc(-c4ccccc4)cs3)cc2)cc1`, for which the Potency entry in experiment [1] and in experiment [2] was “inactive” each time.

On to `FC(F)(F)c1ccccc1-c1nc(NCc2cccc3ccccc23)c2ccccc2n1`, for which the Potency entry in experiment [1] and in experiment [2] was “inactive” in each case.

For `Cc1cccc(-c2nnc(C)n2CCCn2ccnc2)c1N`, the Potency result in experiment [1] and in experiment [2] was “inactive” in each case.

For the compound `Cc1ccc(OCCn2c(CCNC(=O)c3ccc(Br)cc3)nc3ccccc32)cc1`, the Potency entry in experiment [1] and in experiment [2] was “inactive” each time.

In the case of `O=S(=O)(c1ccc(O)c2ncccc12)N1CCCCC1`, the Potency entry in experiment [1] and in experiment [2] was “inactive” each time.
